Structures are written as SMILES. Active and inactive are the calls of the source. Rule for the calls: active = hit-call score of the fitted dose curve at least 0.9, where 1 is the maximum; inactive = score below 0.9.

Assay [1] can be described thus: ATG_E_Box_CIS: Attagene CIS-FACTORIAL HepG2 Assay for human Enhancer Box (E-box) (AID 2282936). The note with it: HepG2 E-box cis-reporter transcription, actives raise or lower the signal. The essentials: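 Multiplexed CIS reporter system in transiently transfected HepG2 cells measures native transcription factor activity. Reporter RNA after 24 h exposure is profiled by RT-PCR-capillary electrophoresis.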

Assay [2] can be described thus: ATG_M_61_CIS: Attagene CIS-FACTORIAL HepG2 Assay for M61 Transcription Factor (Internal Marker) (AID 2282937). The note with it: HepG2 Attagene CIS-FACTORIAL M61 internal marker reporter; actives raise or lower the signal. The essentials: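 Human liver HepG2, transient MRTU transfection (cis promoter elements), 24 h compound. Total RNA → oligo(dT) RT → PCR → FAM label → HpaI → CE. Internal background marker; bidirectional fitting, DMSO = baseline.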

The nature of assay [3]: ATG_EGR_CIS: Attagene CIS-FACTORIAL HepG2 Assay for human Early Growth Response 1 (EGR1) (AID 2282938). The note with it: HepG2 Attagene CIS-FACTORIAL EGR reporter mRNA; actives raise or lower the signal. The essentials:
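Transient transfection of human HepG2 with multiple cis-regulated reporter units, chemical exposure 24 h, total RNA isolated. Reverse transcription, PCR, fluorescent labelling and capillary electrophoresis quantify reporter transcripts; activity fitted bidirectionally against DMSO.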

The nature of assay [4]: ATG_M_19_CIS: Attagene CIS-FACTORIAL HepG2 Assay for M19 Transcription Factor (Internal Marker) (AID 2282939). The note with it: HepG2 Attagene CIS-FACTORIAL M19 internal marker reporter; actives raise or lower the signal. The essentials:
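Following a 24 h exposure, RNA from transfected HepG2 cells was reverse-transcribed, PCR-amplified with reporter-specific primers, end-labelled with 6-FAM and HpaI-digested before capillary separation. Values represent gain or loss versus DMSO.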

The nature of assay [5]: ATG_ERE_CIS: Attagene CIS-FACTORIAL HepG2 Assay for Estrogen Response Element (ERE) (AID 2282940). The note with it: HepG2 ERE cis-reporter, Attagene RNA transcript; actives raise or lower the signal. The essentials:
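HepG2, transient cis-reporter units, 24 h exposure. RNA isolated, oligo(dT) RT, reporter-specific PCR, FAM extension, HpaI cut, CE detection. Gain/loss-of-signal vs DMSO.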

Assay [6] can be described thus: ATG_Ets_CIS: Attagene CIS-FACTORIAL HepG2 Assay for human Erythroblast Transformation Specific (ETS) (AID 2282941). The note with it: HepG2 ETS cis-reporter transcription, actives raise or lower the signal. The essentials:
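After transient cis-reporter transfection, HepG2 cells receive test chemical for 24 h. Reporter mRNA levels, measured by RT-PCR and capillary electrophoresis fluorescence, are analysed bidirectionally relative to the DMSO baseline.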

Assay [7] deals with Hepatocyte nuclear factor 3-beta (Homo sapiens) (UniProt Q9Y261). Put plainly: ATG_FoxA2_CIS: Attagene CIS-FACTORIAL HepG2 Assay for human Forkhead box A2 (FOXA2) (AID 2282942). The note with it: HepG2 cis-reporter transcription factor activity, 24 h; actives raise or lower the signal. The essentials: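 Transient MRTU transfection of HepG2 liver cells; 24 h treatment; total RNA → oligo(dT) RT → PCR → FAM primer extension → HpaI cut → CE. Bidirectional fit vs DMSO.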
Chain of Hepatocyte nuclear factor 3-beta (Homo sapiens) (Q9Y261 whole entry, looked up): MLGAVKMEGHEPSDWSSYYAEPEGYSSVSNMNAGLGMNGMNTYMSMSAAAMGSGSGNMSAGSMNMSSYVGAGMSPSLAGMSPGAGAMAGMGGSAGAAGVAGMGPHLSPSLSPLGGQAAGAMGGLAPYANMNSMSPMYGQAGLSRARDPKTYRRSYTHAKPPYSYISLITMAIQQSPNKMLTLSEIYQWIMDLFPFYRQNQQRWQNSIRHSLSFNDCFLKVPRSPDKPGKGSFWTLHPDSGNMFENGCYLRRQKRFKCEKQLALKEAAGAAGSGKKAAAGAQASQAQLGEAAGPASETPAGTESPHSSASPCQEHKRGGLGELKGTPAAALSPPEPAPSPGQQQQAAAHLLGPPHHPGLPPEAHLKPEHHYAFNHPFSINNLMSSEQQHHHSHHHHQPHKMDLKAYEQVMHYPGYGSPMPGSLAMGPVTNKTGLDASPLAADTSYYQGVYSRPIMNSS

Assay [8] in a line: ATG_FoxO_CIS: Attagene CIS-FACTORIAL HepG2 Assay for human Forkhead box O (FoxO) (AID 2282943). The note with it: HepG2 Attagene cis-reporter, FoxO element, mRNA; actives raise or lower the signal. The essentials: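 Values reflect reporter mRNA induction or loss in HepG2 cells 24 h post-dosing, fitted bidirectionally with DMSO as negative control and baseline. Detection used RT-PCR and fluorescence capillary electrophoresis.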

The nature of assay [9]: ATG_GLI_CIS: Attagene CIS-FACTORIAL HepG2 Assay for human Zinc Finger Protein GLI1 (AID 2282945). The note with it: HepG2, Attagene cis-factorial reporter mRNA, GLI element; actives raise or lower the signal. The essentials: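 HepG2 cells transiently transfected with cis-promoter multiplexed reporter units report endogenous transcription factor activity. After 24 h chemical exposure, reporter mRNA was quantified by RT-PCR, 6-FAM labelling, HpaI digestion and capillary electrophoresis, with bidirectional fitting against DMSO.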

The nature of assay [10]: ATG_GRE_CIS: Attagene CIS-FACTORIAL HepG2 Assay for human Glucocorticoid Response Elements (GRE) (AID 2282947). The note with it: HepG2 GRE cis-reporter, Attagene multiplex mRNA; actives raise or lower the signal. The essentials: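 Following 24 h chemical exposure of transiently transfected HepG2 cells, total RNA was reverse-transcribed and reporter cDNA amplified, fluorescently labelled and sized by capillary electrophoresis. Signal gain or loss was fitted relative to DMSO vehicle.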

A short description of assay [11]: ATG_ISRE_CIS: Attagene CIS-FACTORIAL HepG2 Assay for human Interferon Regulatory Factor 1 (IRF1) binding to an Interferon-Stimulated Response Element (ISRE) (AID 2282948). The note with it: HepG2 ISRE cis-reporter (Attagene), mRNA transcription readout; actives raise or lower the signal. The essentials:
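Quantitation relies on labelled RT-PCR fragments separated by capillary electrophoresis. Human HepG2 cells bearing cis-promoter reporter constructs were treated 24 h; DMSO served as baseline for bidirectional fitting.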

Assay [12] is described as follows: ATG_M_32_CIS: Attagene CIS-FACTORIAL HepG2 Assay for M32 Transcription Factor (Internal Marker) (AID 2282949).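 Note: background control marker of the multiplexed CIS panel rather than a real target.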 The note with it: HepG2 Attagene cis-factorial M32 reporter, mRNA; actives raise or lower the signal. The essentials: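 Fluorescent capillary electrophoresis peaks of HpaI-digested, FAM-labelled RT-PCR reporter products give the signal. Source: transiently transfected human liver HepG2 cells, 24 h after chemical dosing; bidirectional fitting against DMSO.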

Assay [13] is described as follows: ATG_M_06_CIS: Attagene CIS-FACTORIAL HepG2 Assay for M06 Transcription Factor (Internal Marker) (AID 2282950). The note with it: HepG2 Attagene CIS-FACTORIAL M06 internal marker reporter; actives raise or lower the signal. The essentials: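 Fluorescence-labelled RT-PCR products from cis-promoter reporter units, cut with HpaI and resolved by capillary electrophoresis, give the signal. Cells are human HepG2, dosed for 24 h. Serves as background control, fitted relative to DMSO.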

In assay [14] the target is Hypoxia-inducible factor 1-alpha (Homo sapiens) (UniProt Q16665). Put plainly: ATG_HIF1a_CIS: Attagene CIS-FACTORIAL HepG2 Assay for human Hypoxia Inducible Factor 1 (HIF1A) (AID 2282951). The note with it: HepG2 Attagene cis-factorial HIF1a reporter transcription; actives raise or lower the signal. The essentials: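 Transient MRTU transfection of human HepG2 liver cells, 24 h compound treatment, then total RNA isolation, oligo(dT) reverse transcription, PCR amplification, fluorescent labelling and capillary electrophoresis of reporter fragments. Gain or loss relative to DMSO.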
Chain of Hypoxia-inducible factor 1-alpha (Homo sapiens) (Q16665 whole entry, looked up, the tested form may be a part): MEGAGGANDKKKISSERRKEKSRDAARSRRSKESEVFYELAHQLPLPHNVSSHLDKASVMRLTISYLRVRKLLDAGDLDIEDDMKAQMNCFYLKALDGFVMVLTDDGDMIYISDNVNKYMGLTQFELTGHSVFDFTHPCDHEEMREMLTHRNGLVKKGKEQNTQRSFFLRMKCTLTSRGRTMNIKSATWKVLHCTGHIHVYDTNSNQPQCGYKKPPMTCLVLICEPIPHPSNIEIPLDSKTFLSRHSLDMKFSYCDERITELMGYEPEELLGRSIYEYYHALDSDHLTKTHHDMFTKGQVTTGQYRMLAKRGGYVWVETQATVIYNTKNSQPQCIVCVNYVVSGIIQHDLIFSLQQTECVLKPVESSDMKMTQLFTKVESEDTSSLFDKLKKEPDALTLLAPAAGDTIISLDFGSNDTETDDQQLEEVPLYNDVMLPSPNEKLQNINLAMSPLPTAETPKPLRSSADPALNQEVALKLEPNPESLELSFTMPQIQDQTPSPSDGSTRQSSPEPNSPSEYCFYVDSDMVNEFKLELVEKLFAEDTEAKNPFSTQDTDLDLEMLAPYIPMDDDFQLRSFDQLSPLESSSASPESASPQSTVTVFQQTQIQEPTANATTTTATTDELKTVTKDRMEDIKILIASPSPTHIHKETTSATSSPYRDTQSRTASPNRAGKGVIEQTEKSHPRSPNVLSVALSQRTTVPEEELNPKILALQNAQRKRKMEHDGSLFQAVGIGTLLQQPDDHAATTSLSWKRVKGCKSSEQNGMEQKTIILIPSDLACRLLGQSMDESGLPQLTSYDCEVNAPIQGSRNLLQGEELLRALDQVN

Assay [15] concerns the target Hepatocyte nuclear factor 6 (Homo sapiens) (UniProt Q9UBC0). Description: ATG_HNF6_CIS: Attagene CIS-FACTORIAL HepG2 Assay for human Hepatocyte Nuclear Factor 6 (HNF6) (AID 2282952). The note with it: HepG2 Attagene cis-factorial HNF6 reporter transcription; actives raise or lower the signal. The essentials:
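HepG2, transient MRTU transfection (cis promoters); 24 h chemical exposure; total RNA → oligo(dT) RT → PCR → 6-FAM labelling → HpaI cut → CE; bidirectional fit vs DMSO.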

Assay [16] deals with Heat shock factor protein 1 (Homo sapiens) (UniProt Q00613). Put plainly: ATG_HSE_CIS: Attagene CIS-FACTORIAL HepG2 Assay for human Heat Shock Transcription Factor 1 (HSE) (AID 2282953). The note with it: HepG2 HSE cis-reporter, Attagene RNA transcription; actives raise or lower the signal. The essentials: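 After a 24 h incubation with test chemical, transfected HepG2 cells were harvested for RNA; reporter transcripts were measured by RT-PCR and capillary electrophoresis. Values reflect gain or loss of signal relative to DMSO.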
Chain of Heat shock factor protein 1 (Homo sapiens) (Q00613 whole entry, looked up): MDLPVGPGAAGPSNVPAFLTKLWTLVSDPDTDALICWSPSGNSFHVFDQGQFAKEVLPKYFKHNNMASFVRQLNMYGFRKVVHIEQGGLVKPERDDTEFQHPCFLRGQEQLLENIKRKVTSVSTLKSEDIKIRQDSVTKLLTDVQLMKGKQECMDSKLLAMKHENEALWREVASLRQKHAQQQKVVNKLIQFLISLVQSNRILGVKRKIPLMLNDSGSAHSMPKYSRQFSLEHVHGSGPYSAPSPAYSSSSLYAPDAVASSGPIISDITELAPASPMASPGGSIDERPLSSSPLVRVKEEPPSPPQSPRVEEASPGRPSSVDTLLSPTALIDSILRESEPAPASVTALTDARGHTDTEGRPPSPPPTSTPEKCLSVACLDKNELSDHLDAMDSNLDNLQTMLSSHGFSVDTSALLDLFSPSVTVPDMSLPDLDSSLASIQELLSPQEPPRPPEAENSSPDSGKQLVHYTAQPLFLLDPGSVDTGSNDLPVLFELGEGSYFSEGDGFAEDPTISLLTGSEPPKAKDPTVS

Assay [17] is described as follows: ATG_MRE_CIS: Attagene CIS-FACTORIAL HepG2 Assay for human Metal Responsive Element (MRE) (AID 2282954). The note with it: HepG2 MRE cis-reporter transcription, Attagene multiplex; actives raise or lower the signal. The essentials:
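Step one: transfect HepG2 with cis-regulated reporter units. Step two: dose 24 h. Step three: isolate RNA, RT-PCR, 6-FAM label, HpaI digest, capillary electrophoresis. Fit bidirectionally to DMSO.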

The nature of assay [18]: ATG_PBREM_CIS: Attagene CIS-FACTORIAL HepG2 Assay for human Phenobarbital-responsive Enhancer Module (PBREM) (AID 2282955). The note with it: HepG2 PBREM cis-reporter, Attagene multiplexed transcription; actives raise or lower the signal. The essentials:
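Endogenous transcription factors in human liver HepG2 cells drive a PBREM cis-element reporter, whose transcript level after 24 h treatment is quantified by RT-PCR with capillary electrophoresis; activity fitted in both directions against DMSO.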

Chain of Hepatocyte nuclear factor 6 (Homo sapiens) (Q9UBC0 whole entry, looked up): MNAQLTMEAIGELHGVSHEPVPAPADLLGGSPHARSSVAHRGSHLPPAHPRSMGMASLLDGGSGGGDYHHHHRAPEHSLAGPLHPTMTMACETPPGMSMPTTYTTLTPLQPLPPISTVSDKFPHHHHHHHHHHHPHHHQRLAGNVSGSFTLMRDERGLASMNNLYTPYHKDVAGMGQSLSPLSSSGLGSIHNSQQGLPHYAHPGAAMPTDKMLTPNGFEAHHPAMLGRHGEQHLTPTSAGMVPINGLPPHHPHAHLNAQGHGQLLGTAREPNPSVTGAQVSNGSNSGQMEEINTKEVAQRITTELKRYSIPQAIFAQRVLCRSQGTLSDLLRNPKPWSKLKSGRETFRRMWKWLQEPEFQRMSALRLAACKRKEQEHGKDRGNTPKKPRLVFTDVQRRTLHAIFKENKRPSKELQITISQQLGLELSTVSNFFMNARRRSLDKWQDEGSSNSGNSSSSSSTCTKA

As for `O=C(Nc1ccccc1SSc1ccccc1NC(=O)c1ccccc1)c1ccccc1`, the result in assay [1], in assay [2], in assay [3], in [4], in [5] and in assay [6] was inactive. Also, the call in [7], in [8], in assay [10], in assay [11], in assay [12] and in assay [13] was inactive. In addition, the call in [14], in [15], in assay [17] and in assay [18] was inactive. For the same compound, the AC50 is 100 µM (active) in [9] and 47.1 µM (active) in assay [16].

Take `CC1=CC[C@H](C(C)C)C=C1`: the outcome in [1], in assay [2], in assay [3], in assay [4], in [5] and in assay [6] was inactive. Besides, the compound was called inactive in assay [7], in assay [8], in assay [9], in assay [11], in [12] and in assay [13]. In addition, the compound was called inactive in assay [14], in [15], in [16] and in [18]. In addition, the AC50 in assay [17] is 66.3 µM (active).

In the case of `c1cc(C(c2ccc(OCC3CO3)cc2)C(c2ccc(OCC3CO3)cc2)c2ccc(OCC3CO3)cc2)ccc1OCC1CO1` (centres undefined), the result in [1], in assay [2], in [4], in assay [5], in assay [6] and in assay [7] was inactive. Also, the outcome in assay [8], in assay [9], in assay [10], in assay [12], in assay [13] and in [14] was inactive. Also, the call in [15] and in [18] was inactive. The AC50 in [3] is 39.5 µM (active); in [11], 63.3 µM (active); in [17], 50.2 µM (active).

On to `CCO[Si](CCCN=C=O)(OCC)OCC`, for which the result in assay [1], in [2], in assay [3], in [4], in assay [5] and in assay [6] was inactive. The call in [7], in [8], in [9], in assay [11], in assay [12] and in assay [13] was inactive. The compound was called inactive in [14], in assay [15], in [16], in assay [17] and in [18].

What is called AC50 is the midpoint of the concentration-response curve, whichever way the signal moves.

These data come from PubChem BioAssay (EPA / NIEHS).
